Here are results for ten molecules from PubChem BioAssay (NCI).

SMILES strings stand for the structures. This is part of a sample that, as a whole, favours compounds with a hit. Of some 83,000 tested, about 20% had one in any assay.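 Plates (96-well) were seeded with cells, treated with compound at one concentration, and incubated for 48 hours before percent growth was determined.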 Active and inactive are the calls of the source. Rule for the calls: active = growth percent below 10; inactive = the rest.

The test deals with HL-60(TB) leukemia. The experiment in a line: NCI-60 one-dose screen, 48 h (100 = growth as untreated, 0 = no growth, -100 = all killed). As to conditions: 10 µM unless noted.
For the molecule `Clc1ccc(CSc2nnc(-c3ccc(Cl)cc3)n2-c2ccccc2)cc1`, the growth is 90.9% (inactive).
In the case of `Cn1cc(-c2nnc(N)nc2-c2c[nH]c3ccc(Br)cc23)c2cc(Br)ccc21`, the growth was 90.8% (inactive).
Regarding `CCOP(=O)(OCC)OC[C@]12CCC(C)(C)C[C@H]1C1=CC[C@@H]3[C@@]4(C)C/C(=C\c5cccnc5)[C@H](OP(=O)(OCC)OCC)C(C)(C)[C@@H]4CC[C@@]3(C)[C@]1(C)CC2`, the growth was -22.2% (active).
`COC(=O)C1(C)CCC[C@]2(C)[C@H]3C[C@H]4C(C(C)C)=C[C@]3(CC[C@@H]12)[C@H]1[C@@H]4[C@@H](OC(=O)c2ccco2)CC[C@@H]1OC(=O)c1ccco1` (stereo not given in full): the growth was 91.9% (inactive).
For the molecule `COc1ccc(Oc2ccc(C3CC(c4cc(OC)c(OC)c(OC)c4)=NN3C(C)=O)cc2)cc1` (stereo not given), the growth is -14.9% (active).
For the molecule `CC1CCN(S(=O)(=O)c2ncsc2-c2ccccc2)CC1`, the growth is 72.3% (inactive).
Then `COc1cc2cc(Oc3ccc(NC(=O)Nc4cc(C(F)(F)F)cc(C(F)(F)F)c4)cc3)c(C)nc2cc1OCCN(C)C`, with 109% (inactive); and `COc1cc(-c2nn(C(C)(C)C)cc2-c2ccnc(NCCCNS(=O)(=O)c3ccc(C)cc3)n2)ccc1Cl`, with 108% (inactive).
Then `CC1(C)CC[C@]2(C(=O)N3CCCN(CC#N)CC3)CC[C@]3(C)C(=CC[C@@H]4[C@@]5(C)CC[C@H](O)C(C)(C)[C@@H]5CC[C@]43C)[C@H]2C1`, with -15.9% (active).
Then `C=C(C=O)[C@@H]1CC[C@]2(COC(C)=O)CC[C@]3(C)C(CC[C@@H]4[C@@]5(C)CC[C@H](OC(C)=O)C(C)(C)[C@@H]5CC[C@]43C)[C@@H]12` (stereo not given in full), with -10.9% (active).
